Sampled rows, rich in hits. Any-hit rate of the full collection: about 2.5%.
CHT block: human CHT choline transport inhibition. hit rate 0.86% among 310,000. Q9GZV3. B-score at 10 µM. CHT-expressing cells, membrane potential dye, choline response; active compounds read low;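 active = B-score over 3 SD under the library average, and starting fluorescence ratio not unusually high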;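 also: choline stimulus applied at its EC90 after an EC20 pre-addition; B-score computed on integrated fluorescence ratio after choline addition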
Target sequence (Q9GZV3 whole entry, looked up): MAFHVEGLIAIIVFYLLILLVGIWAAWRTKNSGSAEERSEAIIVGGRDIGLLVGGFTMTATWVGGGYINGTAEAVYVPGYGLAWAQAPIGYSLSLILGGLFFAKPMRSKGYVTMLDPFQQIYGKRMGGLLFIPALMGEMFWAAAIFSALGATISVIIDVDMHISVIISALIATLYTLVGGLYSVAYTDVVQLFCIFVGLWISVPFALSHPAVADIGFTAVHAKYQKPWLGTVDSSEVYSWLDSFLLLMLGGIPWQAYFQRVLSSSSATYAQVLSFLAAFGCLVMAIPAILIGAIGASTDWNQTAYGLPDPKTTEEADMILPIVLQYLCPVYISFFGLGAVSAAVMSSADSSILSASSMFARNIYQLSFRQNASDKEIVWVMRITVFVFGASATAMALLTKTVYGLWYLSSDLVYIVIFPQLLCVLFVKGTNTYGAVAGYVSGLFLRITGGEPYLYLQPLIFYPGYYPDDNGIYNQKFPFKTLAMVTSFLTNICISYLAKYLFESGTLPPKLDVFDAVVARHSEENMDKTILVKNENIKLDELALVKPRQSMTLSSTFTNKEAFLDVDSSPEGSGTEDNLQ
ANO1 activ: mouse TMEM16A channel activation, primary screen | Q8BHY3 | HEK293 TMEM16A/YFP-H148Q/I152L, iodide quench fluorescence; active compounds read low | B-score at 10 µM | hit rate 0.3% among 340,000 | AID 623877;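 active = fluorescence-ratio B-score plate-corrected deviation score at least 3 library SD below zero, with starting fluorescence score within 5 deviations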;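 also: channel opened by trigger with iodide after compound preincubation; score built on the fluorescence ratio of max minus min over baseline; more negative score means more quench and so TMEM16A activation or potentiation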
CHT PAM: allosterically activates the human high affinity choline transporter | hit rate 0.49% among 310,000 | Q9GZV3 | CHT-expressing cells, membrane potential dye, choline EC20; active compounds read high; LV-AA mutant CHT in HEK293 cells | B-score at 10 µM;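 active = initial fluorescence not abnormally high and integrated response B-score, plate-corrected, over 3 SD above library mean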
PKA-R2B activ: activates the human PKA-R2B holoenzyme complex; P22694+P31323; PKA-R2B holoenzyme dissociation, Cy5-IP20 fluorescence polarization; R2B truncated from residue 108, S112A mutant; 0% DMSO only, 100% 113 µM cGMP; hit rate 0.079% among 340,000; activation, % at 11.4 µM;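 active = activation above a cutoff set at the mean over all compounds plus 3 SD, cut at about 18% in these data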;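 also: higher means more holoenzyme dissociation and a rise in polarization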
PKA-R1A act: activators of PKA-R1A complex; P00514+P68181; PKA-R1A dissociation, Cy5-IP20 fluorescence polarization; scaled: DMSO 0%, 113 µM cGMP 100%; activation, % at 11.4 µM; hit rate 0.083% among 340,000;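 active = percent activation above the mean of all tested compounds plus 3 SD, cut at about 19% in these data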;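 also: higher means more PKAc released from R1A so a rise in polarization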
ANO1 block: blocks the mouse calcium-activated chloride channel TMEM16A; Q8BHY3; HEK293 TMEM16A/YFP iodide influx fluorescence, ionomycin; normalized B-score (activity score, 25-100; higher = stronger inhibition) at 10 µM; hit rate 1.2% among 310,000;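 active = ratio plate-corrected score three or more library SD toward inhibition, starting fluorescence score within five deviations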;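 also: score derived from kinetic fluorescence span divided by baseline fluorescence per well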
CHT inh conf: human CHT inhibition, confirmatory screen. CHT-expressing cells, choline membrane potential dye; LV-to-AA substituted CHT, HEK293 cells. AID 493221. shares compounds with CHT block. CHT activity remaining % of control (active compounds read low), % at 10 µM. hit rate 70% among 2,400;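 active = choline transporter activity left, mean of duplicates at 10 µM, below buffer-only control mean minus 3 SD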;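 also: depolarization triggered by choline at its EC90 following an EC20 pre-addition; 0% = hemicholinium-3 full block and 100% = buffer-only control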
HEK293 CHT ctr: CHT inhibitor counter-screen hit in parental HEK293 cells. shares compounds with CHT block. membrane potential dye, choline response; active = decrease or increase beyond buffer ±3SD. membrane potential ratio readout (active if shifted either direction beyond buffer ±3SD; no single direction) at 10 µM. hit rate 4% among 2,400;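 also: parental cells lack the transporter so any hit is non-specific; ratio is peak minus trough fluorescence over baseline after EC90 choline challenge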
* = called active by the depositor.

How did CCOC(=O)c1cnc2c(Cl)cccc2c1NCCN1CCOCC1 do in these assays?
CHT block: -5.76*; ANO1 activ: inactive; CHT PAM: inactive; PKA-R2B activ: 4.7; PKA-R1A act: -1.5; ANO1 block: inactive; CHT inh conf: inactive; HEK293 CHT ctr: 2.81*

Results for CN(Cc1ccccc1)C(=S)Nc1ccc2nc3n(c(=O)c2c1)CCCCC3 ?
CHT block: -6.96*; ANO1 activ: inactive; CHT PAM: inactive; PKA-R2B activ: -2.1; PKA-R1A act: -12.2; ANO1 block: inactive; CHT inh conf: inactive; HEK293 CHT ctr: inactive

How did O=C(C[C@H]1C[C@H](C(=O)N2CCCCC2)[C@@]2(CCc3ccccc3)c3[nH]c4ccc(Cl)cc4c3CCN2C1=O)NCc1ccco1 do in these assays?
PKA-R2B activ: 0.4; PKA-R1A act: -2.1

Results for CC1=NOC(=O)/C1=C/c1ccc(O)c(Cl)c1 ?
CHT block: -8.62*; ANO1 activ: inactive; CHT PAM: inactive; PKA-R2B activ: 2.8; PKA-R1A act: 8.4; ANO1 block: inactive; CHT inh conf: 26.8%*; HEK293 CHT ctr: inactive

Results for CC1(C)CC2CC(C)(CN2c2ncnc3ccccc23)C1 (centres undefined) ?
CHT block: -5.12*; ANO1 activ: inactive; CHT PAM: inactive; PKA-R2B activ: -6.7; PKA-R1A act: 0.6; ANO1 block: inactive; CHT inh conf: 47.7%*; HEK293 CHT ctr: inactive

How did Cc1occc1C(=O)NNS(=O)(=O)c1ccc([N+](=O)[O-])cc1 do in these assays?
CHT block: -5.11*; ANO1 activ: inactive; CHT PAM: inactive; PKA-R2B activ: 6.2; PKA-R1A act: 5.1; ANO1 block: inactive; CHT inh conf: 45.6%*; HEK293 CHT ctr: inactive

How did COCCCn1c(=S)[nH]c2ccc(N3CCOCC3)cc2c1=O do in these assays?
CHT block: inactive; ANO1 activ: inactive; CHT PAM: inactive; PKA-R2B activ: 1.0; PKA-R1A act: 0.6; ANO1 block: inactive

Results for CCOC(=O)Cn1nc(C)c(NC(=O)c2ccc(Br)o2)c1C ?
CHT block: inactive; ANO1 activ: inactive; CHT PAM: inactive; PKA-R2B activ: -13.6; PKA-R1A act: 0.5; ANO1 block: inactive

How did O=C(O)CCn1cc(-c2ccc(F)cc2)nc1-c1ccncc1 do in these assays?
CHT block: inactive; ANO1 activ: inactive; CHT PAM: inactive; PKA-R2B activ: -0.1; PKA-R1A act: -11.0; ANO1 block: inactive

What do the screens show for `C[C@H](CO)N1C[C@H](C)[C@@H](CN(C)S(=O)(=O)c2ccccc2)Oc2c(NC(=O)C3CCCCC3)cccc2C1=O`?
ANO1 activ: inactive; PKA-R2B activ: 4.1; PKA-R1A act: -9.6

How did C#CC[N+]1(CC#Cc2ccc(C)cc2)CCCCC1 do in these assays?
CHT block: -7.03*; ANO1 activ: inactive; CHT PAM: inactive; PKA-R2B activ: 2.6; PKA-R1A act: -1.3; ANO1 block: inactive; CHT inh conf: 42.6%*; HEK293 CHT ctr: inactive

Results for Cc1ccc(C(=O)c2c3ccccc3[n+]([O-])n2CCC(N)=O)cc1 ?
CHT block: inactive; ANO1 activ: inactive; CHT PAM: inactive; PKA-R2B activ: -0.2; PKA-R1A act: -12.9; ANO1 block: inactive

What do the screens show for `COc1ccccc1N=NC1=C(O)CC(C)(C)CC1=O`?
CHT block: -5.51*; ANO1 activ: inactive; CHT PAM: inactive; PKA-R2B activ: 9.1; PKA-R1A act: 7.6; ANO1 block: inactive; CHT inh conf: inactive; HEK293 CHT ctr: inactive

How did Nc1nc(SCC(=O)Nc2ccc(OC(F)(F)F)cc2)[nH]c(=O)c1NC(=O)c1ccc(Br)o1 do in these assays?
CHT block: inactive; ANO1 activ: inactive; CHT PAM: inactive; PKA-R2B activ: 13.3; PKA-R1A act: -3.7; ANO1 block: inactive

How did Cc1cccc(-c2ncc(CN3CCN(CCC(C)C)C(CCO)C3)cn2)c1 (centres undefined) do in these assays?
CHT block: -5.78*; ANO1 activ: inactive; CHT PAM: inactive; PKA-R2B activ: -13.8; PKA-R1A act: -2.9; ANO1 block: inactive; CHT inh conf: inactive; HEK293 CHT ctr: inactive

Results for COc1cc(NC(=O)C(C)Oc2ccccc2)ccc1NC(=O)COc1ccccc1 (centres undefined) ?
CHT block: inactive; ANO1 activ: inactive; CHT PAM: inactive; PKA-R2B activ: 13.9; PKA-R1A act: -5.7; ANO1 block: inactive

Results for COc1ccc(CCNC(=O)COC(=O)c2ccc(N3CCCC3=O)cc2)cc1 ?
CHT block: inactive; ANO1 activ: inactive; CHT PAM: inactive; PKA-R2B activ: -0.1; PKA-R1A act: 3.8; ANO1 block: inactive

Results for COc1cc(NC(=O)CSc2ncnc3sc4c(c23)CCC(C)C4)c(C(=O)O)cc1OC (centres undefined) ?
CHT block: -6.3*; ANO1 activ: inactive; CHT PAM: inactive; PKA-R2B activ: -16.7; PKA-R1A act: -1.2; ANO1 block: inactive; CHT inh conf: 69.8%*; HEK293 CHT ctr: inactive

Results for O=C(O)c1cccc(NC(=S)NC(NC(=O)c2ccco2)C(Cl)(Cl)Cl)c1 (centres undefined) ?
CHT block: inactive; ANO1 activ: inactive; CHT PAM: inactive; PKA-R2B activ: -7.1; PKA-R1A act: -7.1; ANO1 block: inactive

How did Cc1cccc(C(=O)NCCC(=O)NCc2ccccc2Cl)c1 do in these assays?
ANO1 activ: inactive; PKA-R2B activ: -2.0; PKA-R1A act: 3.9

How did O=c1c2ccccc2nc(SCc2ccncc2)n1CC1CCCO1 (centres undefined) do in these assays?
CHT block: -4.96*; ANO1 activ: inactive; CHT PAM: inactive; PKA-R2B activ: 1.2; PKA-R1A act: 7.8; ANO1 block: inactive; CHT inh conf: 38.1%*; HEK293 CHT ctr: inactive

Results for Cc1ccc(-n2c(C)cc(=O)cc2C)c(C)c1 ?
CHT block: -5*; ANO1 activ: inactive; CHT PAM: inactive; PKA-R2B activ: 1.5; PKA-R1A act: -4.3; ANO1 block: inactive; CHT inh conf: 34.1%*; HEK293 CHT ctr: inactive

How did CN(C)/C=C/C(=C\C(=O)C(F)(F)F)Nc1ccc(C(F)(F)F)cc1 do in these assays?
CHT block: inactive; ANO1 activ: inactive; CHT PAM: inactive; PKA-R2B activ: 3.4; PKA-R1A act: 0.6; ANO1 block: inactive

Assay outcomes (PubChem)
